Source: PubChem BioAssay (National Center for Advancing Translational Sciences (NCATS))
PLK1 PBD block: PLK1 (human) polo-box domain binding inhibition | 360,000 compounds, 2.8% hits | P53350 | Plk1 PBD binding of FITC phosphopeptide, fluorescence polarization | Potency, µM, usual class: inhibitors; also: series mostly up to about 57 µM; nearly all actives have a fitted effect of over 65% in size
Sfp inh: inhibitors of Bacillus subtilis Sfp phosphopantetheinyl transferase; Q9F4F7; Potency, µM, actives largely listed as inhibitors; 310,000 compounds, 3.5% hits; Biochemical Sfp PPTase activity, qHTS; AID 1490;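 also: the enzyme is Sfp with the accession as filed and its product quenches rhodamine fluorescence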
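With Hepes-Na pH 7.6 buffer containing 10 mM MgCl2, Sfp (15 nM) modified BHQ-2-YbbR (12.5 uM) using rhodamine-CoA (5 uM). Two reads 30 minutes apart at 525/598 nm yielded each well's rate.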
Mm-Cpn inhibitor: inhibitors of Methanococcus maripaludis chaperonin TRiC (MmCpn); purified Mm-Cpn ATPase, ADP Transcreener TR-FRET; Potency, µM (series often up to 76.9 µM), hits mostly inhibitors; 330,000 compounds, 0.031% hits; AID 504842; also: nearly all actives have a fitted effect of over 80% in size
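Quantitative HTS used 25 nM Mm-CPN and 10 uM ATP in magnesium/KCl Tris buffer, pH 7.4, with 1 mM DTT. Hydrolysis ran 30 min at 37°C; ADP was read by HTRF.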
CCT chaperon mod: cytosolic chaperonin activity modulation. 360,000 compounds, 0.3% hits. activity change, % (concentration not given with the values), hits read low. purified chaperonin ATPase assay, HTRF ADP detection, 30 min. AID 651819; in the data active = activity change below about -30%
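Enzyme 40 or 20 nM (batch-dependent) in Tris pH 7.4/KCl/MgCl2/DTT; cpd 76 uM single point; ATP 10 uM; 30 min 37 °C; Transcreener ADP HTRF detection, 30 min RT; ratio 665/615.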
G9a inh: blocks human histone lysine methyltransferase G9a; 350,000 compounds, 8.8% hits; G9a H3K9 monomethylation, AlphaScreen, 2 h; Potency, µM (series often up to 102 µM), actives largely listed as inhibitors; Q96KQ7; also: nearly all actives have a fitted effect of over 75% in size
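Quantitative HTS format: methyltransferase activity on a biotin-tagged H3K9 peptide is measured by AlphaScreen, using a rabbit anti-monomethyl-H3K9 antibody with streptavidin donor and anti-IgG acceptor beads. Final levels are 20 nM enzyme, 500 nM peptide, 20 uM SAM; 2 h RT.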
VDR inh: inhibitors of human vitamin D receptor; P11473; VDR-SRC2-3 peptide fluorescence polarization, 2 h; Potency, µM, usual class: inhibitors; 400,000 compounds, 0.93% hits; AID 504847
Target sequence (P11473 whole entry, looked up): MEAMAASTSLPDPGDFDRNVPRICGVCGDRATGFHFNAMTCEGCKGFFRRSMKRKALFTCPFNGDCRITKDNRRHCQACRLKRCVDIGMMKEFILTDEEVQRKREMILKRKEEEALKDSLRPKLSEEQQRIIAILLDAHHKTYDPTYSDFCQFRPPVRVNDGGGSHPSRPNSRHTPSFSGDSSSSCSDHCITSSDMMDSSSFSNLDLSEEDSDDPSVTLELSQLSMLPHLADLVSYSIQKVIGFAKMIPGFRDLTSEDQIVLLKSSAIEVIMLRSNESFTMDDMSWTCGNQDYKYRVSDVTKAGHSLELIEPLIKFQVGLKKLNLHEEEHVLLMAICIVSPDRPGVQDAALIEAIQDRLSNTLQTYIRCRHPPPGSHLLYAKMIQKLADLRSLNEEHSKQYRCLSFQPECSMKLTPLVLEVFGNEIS
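Compounds are added to VDR with labelled SRC2-3 coactivator peptide and held 2 h at room temperature. Inhibition of the VDR–peptide interaction is then read as a change in fluorescence polarization.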
A number is an active result; i = inactive; ? = inconclusive; nt = no result given; [ ] = dose if it differs, or a comment. An excerpt weighted towards active compounds, which were near 10% of everything screened. Unless noted, calls follow the shape of the dose curve; as a rule, active = well fitted curve in the direction sought with a large enough effect; inconclusive = small, poorly fitted or top-dose-only effect, or another doubt; inactive = no such curve, though single readings can be large; an effect the other way counts as inactive or inconclusive.

SMILES	PLK1 PBD block	Sfp inh	Mm-Cpn inhibitor	CCT chaperon mod	G9a inh	VDR inh
CCOC(=O)c1c(NC(=O)CN(C)C2CCN(C)CC2)sc(C(=O)Nc2ccccc2)c1C	i	?	i	i	8.9µM	i
O=C1OC(c2ccc(Cl)cc2)=N/C1=C\C=C\c1ccco1	i	44.7µM	i	i	14.1µM	i
O=C(C1=NN[C@@H]2C(=O)N(c3cccc(C(F)(F)F)c3)C(=O)[C@H]12)c1cnccn1	i	i	i	i	39.8µM	i
Cc1ccc(NC(=S)NCC(C)C)cc1	i	i	i	i	i	i
COCCN=C1Sc2nc3ccc(C)cc3cc2CN1Cc1cccs1	i	22.4µM	i	i	i	i
COc1cc(C(=O)O)c([N+](=O)[O-])c(OC)c1OC	i	i	i	i	i	i
Cc1ccc([N+](=O)[O-])cc1Nc1nc(N2CCCC2)nc(N2CCCC2)n1	18.9µM	i	i	i	i[0.501 µM]	79.4µM
CCc1nn(-c2ccccc2)c2nc(-c3ccccc3OC)c3cc(OC)c(OC)cc3c12	nt	nt	nt	nt	i	i
Cc1cc(OCC(=O)NNC(=S)NC(=O)c2ccc(Br)o2)ccc1Cl	?	i	i	i	32µM	i
CN1CCN(c2ccc(S(=O)(=O)N3CCCCC3)cc2NC(=O)c2cccc([N+](=O)[O-])c2)CC1	i	i	i	i	i	?
CCn1c(-c2nn(-c3ccc(C)cc3)ccc2=O)n[nH]c1=S	i	i	i	i	?	i
CC(NCC(O)COc1ccc2ccccc2c1)c1ccccc1 (stereo not drawn)	i	i	i	i	14µM	i
CC(=O)Nc1ccccc1O	i	i	i[15.4 µM]	i	i	i
CCOC(=O)c1c(C)c(C(=O)Nc2ccc(N(C)C)cc2)c(C)n1CC	i	i	i	i	2µM	?
Cc1csc(CN(C)C(=O)CC2C(=O)NCCN2Cc2ccc(F)cc2Cl)n1 (stereo not drawn)	i	i	i	i	22.4µM	i
Cc1ccc(NC(=O)Cn2c(-c3cncs3)nc3ccccc32)cc1Br	nt	nt	nt	nt	i	i
CC(C)(N)C(=O)N[C@@H](Cc1cnc[nH]1)C(=O)N[C@H](Cc1ccc2ccccc2c1)C(=O)N[C@H](Cc1ccccc1)C(=O)N[C@@H](CCCCN)C(N)=O	nt	i	nt	nt	nt	i
Cc1ccc(C(=O)N/C(=C\c2ccc(-c3ccc(Br)cc3)o2)C(=O)NCCCN(C)C)cc1	i	?	i	i	i	i
Fc1ccc(-n2c(-c3cc(C4CC4)[nH]n3)n[nH]c2=S)cc1Cl	i	?	i	i	1.58µM	i
CN1CCN(S(=O)(=O)c2ccc(NC(=S)NC(=O)c3ccc(Cl)cc3)cc2)CC1	18.9µM	22.4µM	i	i	17.8µM	i
COC(=O)c1cc(S(=O)(=O)NCCN2CCN(c3ccccc3F)CC2)c[nH]1	21µM	i	i	i	i	i
Cc1ccccc1OCC(O)CN1CCN(C)CC1 (stereo not drawn)	i	i	i	i	50µM	i
O=C(CCN1C(=O)/C(=C/c2ccccc2Cl)SC1=S)NNC(=O)c1ccccc1O	i	50µM	i	i	i	i
CCN1C(=O)/C(=C\N2CCN(C(=O)c3ccco3)CC2)SC1=S	i	i	i	i	i	i
CCOc1ccccc1N(C)C(=O)c1cc(S(=O)(=O)NCCc2ccc(Cl)cc2)ccc1F	nt	nt	nt	nt	i	i
SMILES	PLK1 PBD block	Sfp inh	Mm-Cpn inhibitor	CCT chaperon mod	G9a inh	VDR inh
CCOC(=O)C1=C(C)N(C)C(=O)NC1c1c(C)nn(-c2ccc(C)cc2)c1Cl (stereo not drawn)	i	i	i	i	i	i
CCOC(=O)c1ccc(NC(=O)Nc2ccc3c(c2)OCCO3)cc1	i	i	i	i	i	i
C/C(=N\Nc1ccc(C(=O)O)cc1)c1ccc(Cl)s1	i	10µM	i	i	?	i
C/C=C\C1=C(CO)C(=O)[C@@H]2OC2C1=O (stereo partly drawn)	nt	3.2µM	nt	nt	nt	nt
CC1CCCCN1C(=O)Cn1c(=O)n(-c2ccc(Cl)cc2)c(=O)c2c3c(sc21)CCC3 (stereo not drawn)	nt	nt	nt	nt	i	i
NC(=O)C1CCN(c2cc(Cl)nc(N)n2)CC1	8.44µM	i	i	i	i	79.4µM
O=C(CCCCl)Nc1c2c(nn1-c1ccccc1)CSC2	i	i	i	i	i	i
CC(C)C[C@@H](CNCC(=O)[C@H](Cc1ccccc1)NC(=O)c1[nH]cnc1C(=O)N[C@H](CN)CC(C)C)NC(=O)c1nc[nH]c1C(=O)N[C@@H](CC(=O)O)C(=O)O	33.6µM	nt	nt	i	nt	?
O=C(CSc1nccn1-c1cccc(Cl)c1)Nc1cccc2ccccc12	nt	nt	nt	nt	11.2µM	i
CCOc1ccccc1NC(=O)c1c(NCc2ccc(C)o2)sc2c1CCC(C)C2 (stereo not drawn)	nt	nt	nt	nt	i	i
COc1ccc2c(c1)c(=O)oc1c(C)c(OCc3cc(C(=O)O)oc3C)ccc12	?	i	i	i	?	i
COCCn1nnnc1C(c1ccc(Cl)cc1)N1CCSCC1 (stereo not drawn)	i	i	i	i	50µM	i
O=C(CN1CCSc2ccccc21)N1CCN(c2cccc(Cl)c2)CC1	nt	nt	nt	nt	?	i
